Screens deposited in PubChem BioAssay by National Center for Advancing Translational Sciences (NCATS).
Only a selection was taken, and hits are over-represented in it overall.
Pf Dd2 growth: qHTS Primary assay for Inhibitors of Plasmodium falciparum Dd2 growth in vitro | P. falciparum Dd2 growth, SYBR Green, 72 h | Potency, µM (series often up to 28.9 µM), for inactives: top-dose activity, negative = inhibition, actives largely listed as inhibitors | actives 4.3% (n = 120,000); active = well fitted inhibition curve with a large enough effect;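 note: plate controls were DMSO vehicle for no effect and reference drug for full effect; nearly all actives have a fitted effect of over 65% in size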
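Infected erythrocytes (Dd2, 0.3% parasitemia, 2.5% hematocrit final) are added to compound in RPMI-1640/Albumax II medium, grown 72 h at 37C in low oxygen, then lysed with saponin/Triton-X containing SYBR Green and read by fluorescence.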
* = called active by the depositor; i = inactive; [ ] = dose if it differs, or a comment. Potency is the fitted concentration of half-maximal effect.

SMILES	Pf Dd2 growth
CCOc1ccc(-n2c(C)nc3cc(C(=O)NCCC4=CCCCC4)ccc32)cc1	-7.4%
N#Cc1cccc(NC(=S)N[C@H]2CO[C@H]3[C@@H]2OC[C@@H]3n2nnnc2Oc2cccc(N3CCOCC3)c2)c1	8.91µM*
COCC(=O)NC[C@@H]1C=C(C)[C@H](CC(=O)NC2CCCC2)C[C@H]1C(C)C	9.6%[44.1 µM]
CS(=O)(=O)N1CCC2(CC1)CN(Cc1ccc(O)cc1)Cc1ccccc1O2	4.8%
COc1ccc(OC)c(NC(=O)CSc2ccc(-c3sc(C)nc3C)nn2)c1	i
O=C1[C@@H]2C[C@@H](CN2C2CCOCC2)Oc2ccccc2N1Cc1ccccc1	-29.9%[44.1 µM]
Cc1ccc(-c2noc(-c3ccc(NCC4CCCO4)c([N+](=O)[O-])c3)n2)cc1 (stereo not drawn)	18.5%
Cc1cccc(NC(c2cccc(Cl)c2)c2ccc3cccnc3c2O)n1 (stereo not drawn)	2.51µM*
COc1c(C)cc(C)cc1CN1CCC2(CC1)C(C(=O)O)CC(=O)N2C (stereo not drawn)	0.7%
CC(=O)N1Cc2ccccc2NC(=O)C12CCNCC2	19.6%
CCCCNC(=O)CC(c1ccc(OC)cc1OC)c1c[nH]c2c(CC)cccc12 (stereo not drawn)	i
COc1ccc(-c2noc(N3CCN(c4ccc(C)cc4)C(C)C3)n2)cc1OC (stereo not drawn)	1.58µM*
CCn1nc(C)c(CCNC(=O)C2CCC(=O)N(C3CCCC3)C2)c1C (stereo not drawn)	-14.2%
COCC1CN(C2CCC2)CC12CCN(C(=O)c1ccoc1)CC2 (stereo not drawn)	5.9%
CCc1nn(-c2ccc(OC)cc2)c(Oc2ccccc2F)c1CCC(=O)N(CC)CC	i
CCc1cccc2c(C(CC(=O)NCc3ccco3)c3ccc(C)cc3)c[nH]c12 (stereo not drawn)	i
Cc1csc(NC(=O)c2nc3c(o2)CCN(Cc2cccc(F)c2)CC3)n1	i
COc1ccc(CCNC(=O)c2cccc(Nc3nc4ccccc4nc3-n3nc(C)cc3C)c2)cc1OC	-14.1%
Cc1cccc(N2Cc3c(NCc4ccc5c(c4)OCO5)ncnc3N(C)CC2=O)c1	-28.0%
CC(C)CN1CCN(C2CCOC3(CCN(C(=O)c4ccc5[nH]ccc5c4)CC3)C2)CC1 (stereo not drawn)	i
COCCc1nncn1C1CCN(C(=O)c2cccc(OC(F)(F)F)c2)CC1	i
COc1ccc(N2CCN(C(=O)c3oc4ccccc4c3NC(=O)c3ccccc3OC)CC2)cc1	-11.1%
CCc1cn(C[C@H](NC(=O)COC)C(=O)O)c(=O)[nH]c1=O	-17.9%[44.1 µM]
CCS(=O)(=O)c1ncc(Cl)c(C(=O)Nc2c(C(=O)Nc3cccc(C)c3)oc3ccccc23)n1	-22.0%
CSc1ccc(NC(=O)C2CCN(c3ncccn3)CC2)cc1	i
SMILES	Pf Dd2 growth
O=C(c1ccco1)N1CCC2(CC1)CC(N(C(=O)c1ccccc1)C1CC1)CCO2 (stereo not drawn)	i
COc1ccccc1-c1cccc(COc2ccc3c(cnn3CC[S+](C)(=O)[O-])c2)c1	-29.2%[44.1 µM]
O=C(NC1CCCC1)c1ccc(CSc2nc3cccnc3n2Cc2ccccc2)cc1	13.5%
COc1ccccc1-c1[nH]nc2ncc(C(=O)N3CCNC(=O)C3)nc12	-14.7%[44.1 µM]
CN(C)c1ccc(C(=O)N[C@H]2C[C@@H](c3nc(-c4ccc5c(c4)OCO5)no3)N(C)C2)cc1	i
COc1cc(NC(=O)Cn2ccn(Cc3ccccc3OC)c(=O)c2=O)cc(OC)c1	34.1%
O=C(CN1CCOCC1)N1CCC(N2C(=O)C3(CCCCC3)C2c2ccccc2)CC1 (stereo not drawn)	i
COc1ccc(-n2nc(C3CCN(Cc4ccc(C#N)cc4)CC3)[nH]c2=O)cc1	i
Cc1cnc(C(=O)N[C@@H]2CCC[C@@H]2C(=O)NCc2ccc(C)c(C)c2)cn1	-18.3%
COc1ccc(Nc2c3c(nc4ccc(NC(=O)/C=C/c5cccc(OC)c5OC)cc24)CCCC3)cc1OC	3.98µM*
COc1ccc(CNC(=O)C2CCN(C(=O)c3ncn4c3COC(c3ccc(C)cc3)C4)CC2)cc1 (stereo not drawn)	i
Cc1ccc(C2Cn3nnc(C(=O)N4CCC(C(=O)NCc5ccco5)CC4)c3CO2)cc1 (stereo not drawn)	-18.6%
COCCN1C(=O)NC(c2ccccc2OC)C2=C1COC2=O (stereo not drawn)	-19.9%
Cc1ccc(NC(=O)N(Cc2ccc3c(c2)OCO3)C2CCN(Cc3ccccc3)CC2)cc1Cl	10µM*
Cc1ccc(C)c(CN2C(=O)c3ccccc3S(=O)(=O)c3ccc(C(=O)NCc4ccccc4)cc32)c1	7.08µM*
COc1ccc(CNC(=O)C[C@@H]2C[C@H]3O[C@H](CNC(=O)NC(C)C)[C@@H](O)[C@H]3O2)cc1	-10.7%[44.1 µM]
CC(=O)N1CCC(CC(=O)N2CCN(c3cc(-c4ccccc4)[nH]n3)CC2)CC1	12.0%
Cc1ccc(-c2cn3c(n2)CO[C@@H](CNCc2ccc(S(C)(=O)=O)cc2)C3)cc1	i
CCOc1ccc(NC(=O)c2cc(S(=O)(=O)NC3CCCCCC3)ccc2F)cc1	3.98µM*
CNC(=O)CCn1ncc2cc(OC3CCc4cccc(-c5ccnc(OC)c5)c43)ccc21 (stereo not drawn)	-7.0%
